Measurements published in PubChem BioAssay (NCATS).
Records with an inconclusive call do not appear. A number with no mark means an inactive call. Calls come from the whole dose curve; as a rule, active = well fitted cell-killing curve with a large enough effect; inconclusive = small, poorly fitted or top-dose-only effect; inactive = flat fitted curve, though single readings scatter.

experiment: Cell Viability - LYMP2-019 (AID 973); conditions: LYMP2-019 lymphoblastoid cell line viability; series mostly up to 92.2 µM; activity change, negative = cytotoxicity: at the top concentration;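 note: cells exposed to compound for 24 h at 37 °C; 0% = DMSO alone and full effect = 92 µM tetraoctylammonium bromide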
Procedure, shortened: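 Cytotoxicity is scored as a concentration-dependent drop in cellular ATP after cells (2500/well) receive compound for 24 hr at 37 C. Tetraoctylammonium bromide serves as positive control.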
Note: nearly all actives have a fitted effect of over 55% in size.

Point of comparison: `Clc1ccccc1`, “activity change, negative = cytotoxicity” value -0.977%. Against it:
- CC(C#N)CCC#N (configuration not stated) — lower, -4.71%
- Nc1cc(Cl)ccc1Cl — lower, -11.1%
- Nc1cccc(Cl)c1 — lower, -3.96%
- ClCc1ccccc1 — lower, -5.92%
- CCC/C=N/O — lower, -10.4%
- COc1c(C(C)(C)C)cc([N+](=O)[O-])c(C)c1[N+](=O)[O-] — lower, -1.97%
- O=S(=O)(Cl)c1ccccc1 — higher, 0.255%
- C=CCOCC1CO1 (configuration not stated) — lower, -2.08%
- c1ccoc1 — lower, -3.18%
- ClC(Cl)(Cl)C(Cl)(Cl)Cl — higher, 2.54%
- ClC(Cl)C(Cl)Cl — lower, -2.74%
- Oc1c(Cl)cccc1Cl — lower, -7.3%
- Brc1cccc(-c2ccccc2)c1 — lower, -5.53%
- C=CCO — lower, -13%
- OCCCCO — higher, 4.16%
- Nn1cnnc1 — lower, -5.23%
- BrCCc1ccccc1 — lower, -12.1%
- Cc1ccccc1[N+](=O)[O-] — lower, -9.47%
- CCCCOC(=O)c1ccccc1N — higher, 10.1%
- Clc1cc(Cl)c(Cl)c(Cl)c1 — lower, -7.88%
- Cc1ccc(N)c(C)c1 — lower, -8.5%
- C1CC2OC2CC1C1CO1 (configuration not stated) — higher, 0.806%
- CN(C)C(=O)Cl — lower, -11.9%
- CC(=O)NNc1ccccc1 — lower, -5.11%
- Cc1ccc(N=C=O)cc1N=C=O — lower, -22.5%
- O=C(Cl)OCc1ccccc1 — lower, -10.3%
- C=CC(=O)OC — lower, -14.7%
- CCN(CC)N=O — higher, 3.88%
- OCC(Cl)CCl (configuration not stated) — lower, -10.4%
- CC[N+](=O)[O-] — lower, -4.51%
- CC(C)(Cl)[N+](=O)[O-] — lower, -3.44%
- CC(C)OC(=O)Cc1ccccc1 — higher, 3.48%

experiment: Cell Viability - LYMP2-021 (AID 974); conditions: LYMP2-021 lymphoblastoid cells viability; series mostly up to 92.2 µM; activity change, negative = cytotoxicity: at the top concentration;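 note: compound exposure lasts 24 hours at 37 °C; % is set by controls: 0 for no effect and ±100 for the full control effect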
Procedure, shortened: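 Loss of cellular ATP, measured with a luciferase-based CellTiter-Glo readout, serves as the toxicity signal in human lymphoblastoid cells treated for 24 hours at 37 C. Potency is reported as AC50 from a standard Hill model.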

Point of comparison: `OCC(Cl)CCl` (configuration not stated), “activity change, negative = cytotoxicity” value 1.61%. Against it:
- CC(C#N)CCC#N (configuration not stated) — lower, -1.79%
- Nc1cc(Cl)ccc1Cl — lower, 1.43%
- Nc1cccc(Cl)c1 — lower, -2.25%
- ClCc1ccccc1 — higher, 2.4%
- CCC/C=N/O — higher, 3.2%
- COc1c(C(C)(C)C)cc([N+](=O)[O-])c(C)c1[N+](=O)[O-] — lower, -0.22%
- O=S(=O)(Cl)c1ccccc1 — lower, -2.36%
- C=CCOCC1CO1 (configuration not stated) — lower, -2.84%
- c1ccoc1 — lower, 0.88%
- Clc1ccccc1 — lower, -0.183%
- ClC(Cl)(Cl)C(Cl)(Cl)Cl — higher, 4.09%
- CCOC(=O)C1OC1(C)c1ccccc1 (configuration not stated) — lower, -1.38%
- C/C=C/CC#N — higher, 2%
- ClC(Cl)C(Cl)Cl — lower, 0.372%
- C=CCCl — lower, -0.322%
- Oc1c(Cl)cccc1Cl — lower, 0.663%
- Brc1cccc(-c2ccccc2)c1 — lower, -2.19%
- C=CCO — lower, -1.61%
- OCCCCO — lower, 1.33%
- Nn1cnnc1 — lower, -4.73%
- BrCCc1ccccc1 — lower, -3.02%
- Cc1ccccc1[N+](=O)[O-] — lower, -3.41%
- CCCCOC(=O)c1ccccc1N — lower, 0.927%
- Clc1cc(Cl)c(Cl)c(Cl)c1 — lower, 0.406%
- Cc1ccc(N)c(C)c1 — lower, 1.34%
- C1CC2OC2CC1C1CO1 (configuration not stated) — lower, -4.21%
- CN(C)C(=O)Cl — lower, -2.1%
- CC(=O)NNc1ccccc1 — lower, -0.941%
- Cc1ccc(N=C=O)cc1N=C=O — lower, -5.43%
- O=C(Cl)OCc1ccccc1 — lower, -1.22%
- C=CC(=O)OC — lower, -1.84%
- CCN(CC)N=O — lower, -5.05%
- CC(C)CON=O — lower, -4.41%
- CC[N+](=O)[O-] — lower, -0.997%
- CC(C)(Cl)[N+](=O)[O-] — lower, -1.93%
- C[N+](=O)[O-] — lower, -2.2%
- CC(C)OC(=O)Cc1ccccc1 — lower, -1.9%
- ClCC(Br)CBr (configuration not stated) — lower, -1.31%
